Compound activity as filed in PubChem BioAssay.
PKM2 activator = activators of human pyruvate kinase M2. P14618. purified PKM2, Kinase-Glo ATP luminescence, activation; response scale: 0% is enzyme alone, no compound. Potency, µM (series often up to 57.5 µM), actives largely listed as activators. actives 0.34% (n = 260,000); further: nearly all actives have a fitted effect of over 55% in size
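Kinase-Glo luminescence reports ATP generated from ADP (0.1 mM) and PEP (0.5 mM) by purified hPK-M2 after 1 h at room temperature, pH 7.2 imidazole buffer; intermediate enzyme activity allows detecting inhibitors and activators.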
Six1-Eya2 inh = blocks human Six1 binding to Eya2; actives 0.56% (n = 360,000); Q15475+O00167; AlphaScreen GST-Six1/His-Eya2 binding, biochemical; active compounds read low; AID 651725; activity change, % (concentration not given with the values); in the data active means activity change below about -65%; inconclusive means mostly about -30% to -63%
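Six1/Eya2 binding was read as AlphaScreen signal after compounds were pinned into GST-Six1 plus His-tagged Eya2 (5X stock 250/500 nM) in pH 8.0 Tris/NaCl/TCEP buffer, beads added, then incubated 1 h, 37 C, dark.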
CtBP-E1A inh = CtBP/E1A binding inhibition; AlphaScreen GST-E1A/His-CtBP binding, 1536-well; active compounds read low; activity change, % (test concentration not listed); actives 0.49% (n = 340,000); in the data active means activity change below about -65%; inconclusive means mostly about -30% to -63%
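Protein mix (5X: 125 nM each GST-E1A, His-CtBP) was incubated with pinned compound 2 h at 37 deg C in dark, in 50 mM Tris pH 8.0 buffer with 300 mM NaCl. Glutathione donor and nickel acceptor beads followed; AlphaScreen signal read after 1 h.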
VP16 counter = Gal4-VP16 reporter inhibition counter-screen; actives 3.5% (n = 310,000); AID 2546; Drosophila S2 Gal4-VP16 UAS-luciferase, luminescence, 20 h; Potency, µM (doses to about 53.6 µM), hits mostly inhibitors;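 further: Gal4-VP16 expression switched on by copper sulfate through the metallothionein promoter; nearly all actives have a fitted effect of over 50% in size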
RORg inh = inhibitors of mouse ROR gamma transcriptional activity; P51450; Drosophila S2 Gal4-RORgamma UAS-luciferase reporter, 20 h; Potency, µM (series often up to 53.6 µM), usual class: inhibitors; actives 5.4% (n = 310,000); further: nearly all actives have a fitted effect of over 60% in size
Target sequence (P51450 whole entry, looked up, the tested form may be a part): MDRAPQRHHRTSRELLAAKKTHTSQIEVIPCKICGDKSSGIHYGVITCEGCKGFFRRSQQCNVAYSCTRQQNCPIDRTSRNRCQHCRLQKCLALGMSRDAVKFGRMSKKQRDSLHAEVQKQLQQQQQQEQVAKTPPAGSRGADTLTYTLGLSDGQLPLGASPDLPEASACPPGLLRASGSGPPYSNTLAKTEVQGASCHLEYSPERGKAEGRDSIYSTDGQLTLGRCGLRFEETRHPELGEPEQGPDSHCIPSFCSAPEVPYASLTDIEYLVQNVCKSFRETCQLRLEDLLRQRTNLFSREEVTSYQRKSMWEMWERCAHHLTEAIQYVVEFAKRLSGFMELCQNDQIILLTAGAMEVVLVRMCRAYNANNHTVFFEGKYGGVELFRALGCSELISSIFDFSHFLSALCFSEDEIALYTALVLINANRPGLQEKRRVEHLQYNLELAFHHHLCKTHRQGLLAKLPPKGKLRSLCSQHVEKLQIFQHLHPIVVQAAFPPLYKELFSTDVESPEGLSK
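Compounds are pin-transferred onto Drosophila Schneider cells expressing a copper-inducible Gal4–ROR gamma transactivation domain fusion. After 1 hr, copper sulfate is added to 700 uM final; luciferase is read 20 hr later.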
Of the large screens only hits and unclear results are named; the others gave an inactive call. An excerpt weighted towards active compounds, which were near 5.6% of everything screened. Unless noted, the call rests on the fitted dose curve; in most records, active means well fitted curve in the direction sought with a large enough effect; inconclusive means small, poorly fitted or top-dose-only effect, or another doubt; inactive means no such curve, though single readings can be large; an effect the other way counts as inactive or inconclusive.

CC(=O)N1CCN(C(=S)NC(=O)C23CC4CC(CC(C4)C2)C3)CC1	RORg inh 14µM
O=C(c1ccc(Cn2c(=O)[nH]c3ccccc3c2=O)cc1)N1CCN(c2ccccn2)CC1	none
COC(=O)C1CC(C(=O)OC)C2C(C(=O)OC)CC(C(=O)OC)C12 (stereo unspecified)	none (no result: PKM2 activator, VP16 counter, RORg inh)
CC(=O)c1ccc(NC(=S)N2CCN(S(=O)(=O)c3ccc(F)cc3)CC2)cc1	none
NS(=O)(=O)c1ccc(NC(=S)NC(=O)c2cccs2)cc1	none
N#CC1(O)CCCCC1	none (no result: PKM2 activator, Six1-Eya2 inh, CtBP-E1A inh)
O=C(CNC(=O)c1cccc(Br)c1)N/N=C/c1cc(Br)cc(Br)c1O	CtBP-E1A inh inconclusive, VP16 counter 13µM, RORg inh 2.5µM
O=C(NC(=S)N1CCCc2ccccc21)c1ccc([N+](=O)[O-])cc1	Six1-Eya2 inh inconclusive, VP16 counter 6.31µM, RORg inh inconclusive
CCOC(=O)/C(C#N)=C1\SS/C(=C(/C#N)C(=O)OCC)S1	none (no result: Six1-Eya2 inh, CtBP-E1A inh)
CC1=C(C(=O)N(C)C)C(c2cccc(Cl)c2)NC(=O)N1 (stereo unspecified)	RORg inh 11.2µM
Cc1cc2cc(CNC(=S)NC3CCCCC3)ccc2[nH]1	VP16 counter inconclusive, RORg inh 14µM (no result: CtBP-E1A inh)
Cc1cc(Cl)ccc1NC(=S)NCCc1ccc(Cl)cc1	VP16 counter 5.01µM, RORg inh 6.31µM
Cc1cc(N/N=C/c2ccccc2O)c2ccccc2n1	Six1-Eya2 inh inconclusive, CtBP-E1A inh inconclusive
CCn1c([N+](=O)[O-])nc2c1c(=O)[nH]c(=O)n2C	VP16 counter 18µM, RORg inh 0.56µM (no result: CtBP-E1A inh)
CC(C)CN1C(=O)c2ccccc2C1(O)Cc1ccccc1 (stereo unspecified)	VP16 counter 20µM, RORg inh inconclusive
NC(=O)Cn1nnc(-c2ccc(NC(=O)c3ccc(F)cc3)cc2)n1	RORg inh inconclusive
Cc1ccc(/C=N/NC(=O)c2nnn(-c3nonc3N)c2-c2ccc3c(c2)OCO3)s1	VP16 counter 7.9µM, RORg inh 7.1µM (no result: PKM2 activator)
C=CCn1c(-c2cccc3ccccc23)n[nH]c1=S	VP16 counter 10µM, RORg inh 3.5µM
CC1CN(S(=O)(=O)c2ccccc2)C(C)N1C(=O)N1CCOCC1 (stereo unspecified)	none
Cc1ccc(NC(=O)CN2CCN(C(=O)c3ccco3)CC2)cc1S(=O)(=O)N(C)C	none (no result: PKM2 activator, VP16 counter, RORg inh)
COc1cc(/C=N\NC(=O)CC#N)ccc1OC/C=C/c1ccccc1	Six1-Eya2 inh inconclusive, CtBP-E1A inh inconclusive, VP16 counter inconclusive
O=C(NNc1ncnc2ccccc12)c1cccc(Cl)c1	RORg inh 7.1µM
Cc1cccc(C(=O)NC(=S)NNC(=O)c2ccccc2Cl)c1	VP16 counter inconclusive, RORg inh 4.5µM
O=[N+]([O-])c1ccc(S(=O)(=O)c2ccccc2)nc1	VP16 counter 3.5µM, RORg inh inconclusive (no result: PKM2 activator, CtBP-E1A inh)
COc1cccc(NC(=O)Nc2ccc3c(c2)nc(C)n3C)c1	VP16 counter 11µM, RORg inh 8.9µM
CCC1(CC)Cc2ccccc2-c2nc(NN)[nH]c(=O)c21	VP16 counter 16µM, RORg inh 10µM
CC(C)C[C@H](NC(=O)c1nc[nH]c1C(=O)NCC(=O)OCc1ccccc1)C(=O)OC(C)(C)C	VP16 counter inconclusive, RORg inh 12.6µM
COC(=O)c1ccc(Cn2c(C)c(C(=O)NCc3cccs3)sc2=O)o1	none (no result: PKM2 activator, VP16 counter, RORg inh)
Cc1csc2c(N3CCC(C(=O)O)CC3)ncnc12	none (no result: CtBP-E1A inh)
CCOC(=O)c1sc(NC(=S)NC(=O)CC(C)C)cc1C	VP16 counter inconclusive, RORg inh 5.62µM
CC(C)(C)CC(=O)NC(=S)NCCc1ccccc1	VP16 counter 10µM, RORg inh 7.08µM
O=[N+]([O-])c1ccc(N=Nc2ncc[nH]2)cc1	VP16 counter 6.3µM, RORg inh 7.1µM (no result: PKM2 activator, CtBP-E1A inh)
NS(=O)(=O)c1ccc(Nc2nc(-c3ccc(O)cc3O)cs2)cc1	Six1-Eya2 inh -67, CtBP-E1A inh -80
CCOC(=O)N1CCC(N2Cc3cccc(C(=O)Nc4ccc(N(CC)CC)cc4C)c3C2=O)CC1	none
CC(NC(=O)COC(=O)c1cccc(S(=O)(=O)N2CCCC2)c1)c1ccccc1 (stereo unspecified)	none (no result: PKM2 activator, VP16 counter, RORg inh)
COc1cc(NC(=O)CN2C(=O)CSc3ccc(S(=O)(=O)N4CCCC4)cc32)cc(OC)c1	Six1-Eya2 inh inconclusive (no result: PKM2 activator, CtBP-E1A inh)
CC1(c2ccccc2)NC(=O)N(CC(=O)N2CCN(S(=O)(=O)c3cccc(C(F)(F)F)c3)CC2)C1=O (stereo unspecified)	none (no result: PKM2 activator, VP16 counter, RORg inh)
O=C(c1ccc(Cl)cc1)N1CCN(c2ccnc3cc(Cl)ccc23)CC1	VP16 counter 25µM, RORg inh inconclusive
CCc1ccc(NC(=O)c2ccccc2SC)cc1	none
CCCCSc1ncnc2c1ncn2C1CCCCO1 (stereo unspecified)	none (no result: PKM2 activator, VP16 counter, RORg inh)
CC(C)(C)c1ccc(-c2cn(-c3ccc(Br)cc3)c3[n+]2CCCS3)cc1	VP16 counter 7.94µM, RORg inh 7.08µM
CC(C)(C)c1ccc(-c2n[nH]c(=S)n2Cc2ccccc2)cc1	VP16 counter 7.1µM, RORg inh 2.2µM (no result: PKM2 activator)
Cc1c(-c2cccc(Cl)c2)nc2ccccc2c1C(=O)NC1CC1	none (no result: PKM2 activator)
COCc1cc(=O)n2[nH]cc(-c3ccsc3)c2n1	VP16 counter inconclusive, RORg inh 16µM (no result: PKM2 activator)
Cc1ccc(C(=O)CC(=O)COc2ccc(Cl)cc2C)cc1	VP16 counter 4.47µM, RORg inh 10µM
CCN(CC)CCn1c(NC(=O)c2ccc(C(F)(F)F)cc2)nc2ccccc21	VP16 counter 0.35µM, RORg inh 0.22µM
COc1ccc(Cl)cc1NC(=O)NNC(=O)c1ccccn1	Six1-Eya2 inh inconclusive, VP16 counter 7.08µM, RORg inh 4.47µM (no result: PKM2 activator)
Cc1ccc(NC(=O)CNCCCN2CCOCC2)cc1S(=O)(=O)N1CCCCC1	none
O=C(N/N=C/c1cn(-c2cccs2)nc1-c1ccccc1)c1ccc(O)cc1	VP16 counter 18µM, RORg inh inconclusive
COc1cc(/C=N/Nc2cc(C)nc(N)n2)ccc1O	Six1-Eya2 inh inconclusive (no result: PKM2 activator)
Cc1cc(NC(=O)Nc2cc(Cl)sc2Cl)no1	none (no result: PKM2 activator)
CCC1(C)Cc2ccccc2-c2nc(NN)[nH]c(=O)c21 (stereo unspecified)	VP16 counter inconclusive, RORg inh 16µM (no result: PKM2 activator)
CSc1cc(C)c(OCC(=O)Nc2ccc(NC(C)=O)cc2)c(C)c1	none (no result: CtBP-E1A inh)
C#CCOCCOCCOCCNc1nc(N2CCN(C(=O)Cn3cc(CCCN=C(N)N)nn3)CC2)nc(N2CCN(C(=O)[C@H]([C@@H](C)CC)n3cc(CCCN=C(N)N)nn3)CC2)n1	none (no result: Six1-Eya2 inh, CtBP-E1A inh)
CCC1=C[C@@H]2CN(C1)Cc1c([nH]c3ccccc13)[C@@](C(=O)OC)(c1cc3c(cc1OC)N(C)[C@@H]1[C@@](O)(C(=O)OC)[C@H](OC(C)=O)[C@]4(CC)C=CCN5CC[C@]31[C@@H]54)C2	none (no result: PKM2 activator, Six1-Eya2 inh, CtBP-E1A inh)
O=C(Nc1ccccc1)c1ccc(Br)c(S(=O)(=O)Nc2ccccn2)c1	none
